# Results filed as inconclusive are left out. Where a call stands in place of a potency, no number is given. Calls of active or inactive are those of the source. The call rests on the fitted dose curve; in most records, active means well fitted cell-killing curve with a large enough effect in the repeat runs; inconclusive means weak or mixed curves, or effect the other way; inactive means no such curve, though single readings can be large or run the other way.
# Test: qHTS assay to identify small molecule antagonists of the sonic hedgehog signaling (Shh) pathway - cell viability counter screen (AID 1259367); further: nearly all actives have a fitted effect of over 55% in size
# Settings: NIH/3T3 Gli1-Luc viability, CellTiter-Fluor, 24 h; series mostly up to 92.4 µM
# Description: National Center for Advancing Translational Sciences [NCATS]
# NIH Chemical Genomics Center [NCGC]
# U.S. Environmental Protection Agency [EPA]
# National Institutes of Environmental Health Sciences [NIEHS]
# National Toxicology Program [NTP]
# U.S. Food and Drug Administration [FDA]
# The sonic hedgehog (Shh) pathway is essential for normal embryonic development. Dysregulation of the Shh pathway can cause severe developmental defects in organs. Therefore chemicals that interfere with the pathway are potential developmental toxicants. A cell line designated 3T3Gli1-Luc (DMB/OARSA/CFSAN/FDA, Laurel, MD), a NIH/3T3 derived clone containing stably integrated Gli1-Luc reporter is used to detect chemical interference of the Shh pathway, by changes in the expression of the firefly Luc gene under the control of the Gli1 transcriptional response element. This cell line was used to screen Tox21 libraries for identifying and prioritizing the potential developmental toxicants that interfere Shh pathway. Conditioned medium-stimulated mode was used to screen for chemicals inhibiting Shh signaling. The cytotoxicity of the compounds was tested in parallel by measuring the cell viability using CellTiter-Fluor assay system (Promega, Madison, WI) in the same wells.
# Tox21 Assay Protocol Summary:
# 3T3 Gli1-Luc cells were dispensed at 2,000 per well in 5uL of culture medium into white solid bottom 1536-well plates (Greiner Bio-One, Monroe, NC) using a Multidrop Combi (Thermo Scientific, Waltham, MA) dispenser. The assay plates were incubated at 37 C and 5% CO2 for 4hr, and then 23nL of compounds dissolved in DMSO and positive control were transferred using a Pintool station (Wako, San Diego, CA). The compound transfer was followed by the addition of 1ul conditioned medium or assay buffer using two separate tips of Flying Reagent Dispenser (FRD, Aurora Discovery, San Diego, CA). The assay plates were incubated at 37C and 5% CO2 for 24hr. For viability read, after 23hr of compound treatment, 1uL of CellTiter-Fluor reagent (Promega Corporation, Madison, WI) was added to each well of the assay plates using Flying Reagent Dispenser (FRD, Aurora Discovery, San Diego, CA) and incubated the assay plates at 37C for 1hr. The fluorescence signal was quantified using a ViewLux plate reader (Perkin Elmer, Shelton, CT).
# Potency means the concentration at half of the fitted maximal effect.
row,SMILES,Potency
1,NC(=O)O,inactive
2,Cc1ccccc1CO[C@@H]1C[C@@]2(C(C)C)CC[C@]1(C)O2,inactive
3,Fc1cc(Br)ccc1CBr,inactive
4,CCOP(=S)(OCC)SCSc1ccc(Cl)cc1,inactive
5,CCC(Cl)[N+](=O)[O-] (stereo not given),inactive
6,OC(Cn1cncn1)(c1ccc(F)cc1)c1ccccc1F (stereo not given),inactive
7,CCOP(=S)(OCC)Oc1cc(-c2ccccc2)on1,inactive
8,COc1cc(C[C@@H](C)N)c(OC)cc1C,inactive
9,Oc1c(Cl)cccc1Cl,inactive
10,COC(=O)COc1ccc(Cl)cc1Cl,inactive
11,N#CC(Cl)(Cl)Cl,inactive
12,c1coc(-c2nc3ccccc3[nH]2)c1,inactive
13,CCSC(=O)N(CC)C1CCCCC1,inactive
14,COC(=O)c1c(C(F)F)nc(C(F)(F)F)c(C2=NCCS2)c1CC(C)C,inactive
15,CNC(=O)Oc1cccc(C(C)C)c1,inactive
16,ClCC(Cl)(Cl)Cl,inactive
17,Cc1nnc2n1-c1sc(CCC(=O)N3CCOCC3)cc1C(c1ccccc1Cl)=NC2,inactive
18,CCCCOC(=O)[C@@H](C)Oc1ccc(Oc2ccc(C#N)cc2F)cc1,inactive
19,CNCC(=O)c1ccc(O)c(O)c1,inactive
20,CNC(=O)Oc1ccc(N(C)C)c(C)c1,inactive

row,SMILES,Potency
1,O=C1CN2CCOC2(c2ccccc2Cl)c2cc(Cl)ccc2N1 (stereo not given),inactive
2,CC(=O)C(Cl)Cl,inactive
3,O=[N+]([O-])c1cc(Cl)c(Cl)c(Cl)c1,inactive
4,CCN(CC)C(C)C(=O)c1ccccc1 (stereo not given),inactive
5,CCOP(=O)(N=C1SCCS1)OCC,inactive
6,CC(=O)CCc1ccc2c(c1)OCO2,inactive
7,ClCCOCOCCCl,inactive
8,COCC(=O)N(c1c(C)cccc1C)N1CCOC1=O,inactive
9,CC(C)NCC(O)c1ccc(N)c(C#N)c1 (stereo not given),inactive
10,COc1cc(OC)nc(Sc2cccc(Cl)c2C(=O)O)n1,inactive
11,ClC(Cl)C(Cl)Cl,inactive
12,CCCSC(=O)N(CCC)CCC,inactive
13,CC(COc1ccc(Oc2ccccc2)cc1)Oc1ccccn1 (stereo not given),inactive
14,CCCCCCBr,inactive
15,O=C(O)C(Br)CBr (stereo not given),inactive
16,COc1cccc2c1cc([N+](=O)[O-])c1c(C(=O)O)cc3c(c12)OCO3,12.2 µM (active)
17,CNNC,inactive
18,CC(CCc1ccccc1)NC(C)C(O)c1ccc(O)cc1 (stereo not given),inactive
19,O=C1CN=C(c2ccccc2)c2cc([N+](=O)[O-])ccc2N1,inactive
20,C[C@]1(O)CC[C@H]2[C@@H]3CCC4=CC(=O)CC[C@]4(C)[C@@]3(F)[C@@H](O)C[C@@]21C,inactive

# — PubChem BioAssay (Tox21)
